Source: PubChem BioAssay (National Center for Advancing Translational Sciences (NCATS))
GLP1R inv ag = acts as inverse agonist at human GLP-1 receptor | HEK293 GLP-1R CRE-luciferase, luminescence, 24 h; GLP-1R form is constitutively active | Potency, µM (top dose mostly 38.3 µM), for the others: top-dose activity change, negative = inhibition, usual class: inhibitors | 1.6% of 410,000 active | AID 624417; note: % is set by controls: 0 for no effect and ±100 for the full control effect; nearly all actives have a fitted effect of over 55% in size
Target sequence (P43220 whole entry, looked up): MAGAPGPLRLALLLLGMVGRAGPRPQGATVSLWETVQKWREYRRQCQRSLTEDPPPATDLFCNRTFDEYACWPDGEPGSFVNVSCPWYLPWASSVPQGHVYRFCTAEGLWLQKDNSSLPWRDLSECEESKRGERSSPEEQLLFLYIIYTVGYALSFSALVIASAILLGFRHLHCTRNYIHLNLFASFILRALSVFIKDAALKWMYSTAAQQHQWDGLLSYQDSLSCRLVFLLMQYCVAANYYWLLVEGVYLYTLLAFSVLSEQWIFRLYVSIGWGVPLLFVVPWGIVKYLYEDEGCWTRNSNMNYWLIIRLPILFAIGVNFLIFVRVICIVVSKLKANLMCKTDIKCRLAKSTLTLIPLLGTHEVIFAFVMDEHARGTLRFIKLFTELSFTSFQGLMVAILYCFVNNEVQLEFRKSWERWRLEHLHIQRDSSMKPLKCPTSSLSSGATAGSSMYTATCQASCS
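Luminescence readout: a drop in cAMP-driven luciferase signal flags inverse agonism at a constitutively active GLP-1R stably expressed in HEK293. Compound exposure lasted 24 hr at 37 deg C, 5% CO2.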
GLP-1R agonist = agonists of human GLP-1 receptor; 0.007% of 380,000 active; HEK293 GLP-1R CRE-luciferase, luminescence, 4-6 h; cells express a hypersensitive GLP-1R form; P43220; AID 624172; Potency, µM (series often up to 45.6 µM), without a hit: top-dose activation, most hits filed as activators; note: % of control where 0% means no effect
GLP1R cytotox = cytotoxic in the GLP-1 receptor inverse agonist counter-screen; Potency, µM (doses to about 38.3 µM), for inactives: at the top dose activity change, negative = inhibition, most hits filed as inhibitors; AID 624418; 0.13% of 410,000 active; HEK293 cAMP-luciferase reporter cells, luminescence, 24 h;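 note: loss of luciferase light is scored as toxicity; % is set by controls: 0 for no effect and ±100 for the full control effect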
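Step one: seed cells (200 cells/uL, DMEM with 10% Nu serum, 1% pen-strep). Step two: 12-hour incubation at 37 deg C. Step three: pin 23 nL compound, incubate 24 hr. Step four: add luciferase reagent, read luminescence 12 min later.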
Active calls of the source: *; ? = inconclusive; nt = no result given; ! = not active in a repeat; [ ] = another dose, or the depositor's remark. Most compounds without a hit are left out; they make up all but 1.7% or so of the library. Calls come from the whole dose curve; as a rule, active = well fitted curve in the direction sought with a large enough effect; inconclusive = small, poorly fitted or top-dose-only effect, or another doubt; inactive = no such curve, though single readings can be large; an effect the other way counts as inactive or inconclusive. Potency is the fitted concentration of half-maximal effect.

SMILES | GLP1R inv ag | GLP-1R agonist | GLP1R cytotox
CCOc1ccc(/C=C/C(O)=C2/C(=O)NC3(C)CC2c2ccccc2O3)cc1OC (stereo not given) | ? | 9% | 0%
Cc1cccc(NC2=NC(C)(C)N=C(N)N2)c1 | ? | -1% | -7%
COC(=O)c1cn(C(=O)c2ccccc2Cl)c2ccccc12 | ? | 7% | ?
Cc1cccc(C)c1N(CC(=O)Nc1cc(Cl)ccc1Oc1ccccc1)S(C)(=O)=O | 4.5µM* | -4% | -16%
CC(=O)Nc1ccc(NC(=O)C2CCN(C(=O)c3cccs3)CC2)cc1 | 18% | 0% | 4%
CN1/C(=C\C=C(/C#N)C(=O)Nc2ccc(Cl)cc2)C(C)(C)c2ccccc21 | 20% | 3% | 28%
CC/C(=N\NC(=O)c1nnn(-c2nonc2N)c1-c1cccs1)c1ccccc1 | 7.9µM* | 7% | 4%
Clc1nc(Cl)nc(NCCC2=CCCCC2)n1 | 23% | -5% | 1%
COc1ccc(OC)c(CN2CCN(C(=O)c3ccc(F)cc3)CC2)c1 | -5% | 2% | -7%
COc1ccc(-n2cc(-c3ccccc3)c3c(SC(C)C(C)=O)ncnc32)cc1 (stereo not given) | ? | nt | 12%
CCN(CC)Cc1cc(Nc2ccnc3cc(Cl)ccc23)ccc1O | 11µM*! | 0% | ?
CCCCCCC(C)OC(=O)Nc1cccc2ccccc12 (stereo not given) | 8.9µM* | 9% | 21%
CCN(CC)CCNC(=O)Cn1ncc2c([nH]c3ccccc32)c1=O | 0% | nt | 0%
COc1ccccc1Nc1nc(NCc2ccco2)c2ccccc2n1 | ? | 8% | ?
O=C(OCCOc1ccccc1)c1cc(S(=O)(=O)N2CCOCC2)c(Cl)cc1Cl | 13% | -2% | 8%
COc1cc(OC)c(/C=N/NC(=O)COc2cccc3cccnc23)c(OC)c1 | 1% | 15% | 8%
Cc1cc(C(=O)N2CCc3c([nH]c4ccccc34)C2c2c(F)cccc2Cl)no1 (stereo not given) | 10µM* | -5% | -11%
CN(C)CCNc1nc2sc3c(c2c(=O)n1CCc1ccccc1)CCCCC3 | ? | 8% | ?
Cc1ccc(C)c(N2C(=O)N(Cc3cccc(C(F)(F)F)c3)c3ccccc3S2(=O)=O)c1 | ? | 0% | -6%
COC(=O)c1ccc(OC)c(CN2CCCN(Cc3ccc(F)cc3)S2(=O)=O)c1 | 10µM* | 20% | 2%
Cc1ccc(-n2nnnc2SCC(=O)NC2CCCc3ccccc32)c(C)c1 (stereo not given) | 10µM* | 9% | -8%
COc1ccccc1CN1CC(C(=O)N(C)Cc2ccc(C)o2)CCC1=O (stereo not given) | 6% | -5% | 7%
CC(C)CCC(CCNCc1ccccn1)c1ccc(Cl)cc1 (stereo not given) | ? | 11% | ?
CCN(CC)c1ccc(NC(=O)Cn2cc3c(n2)CCCC3)c(C)c1 | -6% | nt | -3%
CCCCCCCN1C2=NCCN2c2ccccc21 | 5.6µM* | -3% | ?
SMILES | GLP1R inv ag | GLP-1R agonist | GLP1R cytotox
O=C(N/N=C/c1ccc(Cl)cc1)Nc1ccccc1 | 7% | 4% | 3%
CC1=C(C(=O)NC(C)CCc2ccccc2)C2(CCC(C)CC2)OC1=O (stereo not given) | 8.9µM* | 13% | 8%
Cc1ccc2nc(-c3cccc(-c4cccc(Cl)c4)c3)c(NCc3ccccc3)n2c1 | 11µM* | -14% | 0%
CCCc1ccc2oc(C(=O)NCCN3CCCC(O)C3)c(C)c2c1 (stereo not given) | 10µM* | 21% | 4%
COc1ccc(C)cc1N(C(=O)c1ccccc1)c1nc2ccccc2s1 | ? | -13% | -6%
OCCN(CCO)c1ccc2ccccc2c1 | -26% | 1% | -4%
CCc1nc2c(OCc3ccc(Cl)cc3)cccn2c1N(C)C(=O)C1CC1 | ? | 8% | -24%
O=C(Cc1ccc(Cl)cc1)c1c[nH]c(C(=O)NCc2cccnc2)c1 | 2.8µM* | -7% | ?
Cc1ccc(CNC(=O)c2nc(S(=O)(=O)Cc3ccc(C)cc3)ncc2Cl)cc1 | 2% | nt | -6%
CN(C)C(=O)c1ccc(NC(=O)COc2ccc([N+](=O)[O-])cc2)cc1 | -3% | 2% | 10%
O=C(Nc1nc2ccccc2[nH]1)c1cccc(F)c1 | ? | 1% | ?
COC(=O)C(NC(=O)c1ccccc1)c1ccccc1 (stereo not given) | 0% | -6% | -2%
Cc1ccc(-c2nc(NCCCN(C)C)c3ccccc3n2)cc1 | 10µM* | 0% | -16%
CCOc1cc(C(=O)NCC(C)(C)CNC(=O)c2cc(OCC)c(OCC)c(OCC)c2)cc(OCC)c1OCC | 10µM* | 1% | -13%
Cc1[nH]c2ccccc2c1C1(O)C(=O)N(C(C)C)c2ccccc21 (stereo not given) | 14% | 3% | 2%
CCOc1ccc(N(CC(=O)Nc2cccc(F)c2)S(=O)(=O)c2c(C)noc2C)cc1 | ? | 2% | ?
COc1ccccc1N1CCN(S(=O)(=O)c2cc(-c3cc(C)no3)ccc2C)CC1 | 2% | nt | 1%
CCCS(=O)(=O)NCCc1sc2nc(-c3ccc(F)cc3)nn2c1C | -8% | nt | -15%
O=C(Nc1ccc2c(c1)OCCO2)c1c(Cl)cccc1Cl | ? | 7% | -15%
COc1ccc(C2CC(c3cccs3)=NN2C(=O)CSc2nc3ccccc3s2)cc1 (stereo not given) | ? | -7% | -3%
CSC[C@H]1CN(CCc2ccccc2)C(=O)[C@@H]1CC(=O)Nc1ccc(Br)cc1 | 10µM* | 5% | -13%
COc1ccc(NS(=O)(=O)c2ccc(C)c(NC(=O)NC3CCCCC3)c2)cc1 | ? | 2% | -4%
O=C(Nc1cccc2ncccc12)c1cc2ccccc2o1 | 9% | -16% | -5%
CCN(CC)S(=O)(=O)c1ccc(C(=O)Nc2cc(S(=O)(=O)N3CCOCC3)ccc2N2CCN(C)CC2)cc1 | -4% | 0% | -6%
COc1ccc(Cl)cc1NC(=O)Cn1nc(C(F)(F)F)c2c1CCCC2 | 13µM* | -9% | 5%
SMILES | GLP1R inv ag | GLP-1R agonist | GLP1R cytotox
Cc1ccc(N(CC(=O)Nc2ccc(Cl)cc2)S(=O)(=O)c2cccc3nonc23)cc1 | 10µM* | -4% | -17%
CC1Cn2c(C(=O)NCc3ccccc3Cl)cc3cccc(c32)S1 (stereo not given) | 11µM* | nt | -7%
CCC1(c2ccc(F)cc2)NC(=O)N(CC(=O)Nc2ccccc2Cl)C1=O (stereo not given) | ? | 9% | 6%
COc1ccc(C(CNC(=O)c2ccc(S(=O)(=O)N(C)C)cc2)N(C)C)cc1 (stereo not given) | 2% | 12% | -1%
COc1ccccc1C(=O)NC1(C(F)(F)F)C(=O)Nc2c1c(=O)[nH]c(=O)n2-c1ccccc1 (stereo not given) | 12% | -3% | 7%
CCCN(CC(=O)Nc1ccc(F)c(F)c1F)C(=O)c1cc([N+](=O)[O-])ccc1N1CCOCC1 | -8% | -10% | 4%
